This is an account of results in PubChem BioAssay (Tox21).

“And” between values parts separate entries of the source, which are not always exact repeats. Equal entries are not always repeated. Values without a mark were called inactive. Records with an inconclusive call do not appear. The source made the active and inactive calls. The call rests on the fitted dose curve; in most records, active means well fitted curve in the direction sought with a large enough effect in the repeat runs; inconclusive means weak or mixed curves; inactive means no such curve, though single readings can be large; an effect the other way counts as inactive or inconclusive.

Assay [1] in a line: Human pregnane X receptor (PXR) small molecule agonists, qHTS cell viability counter screen (AID 1346977). Further: nearly all actives have a fitted effect of over 50% in size. Further: potency means the concentration at half of the fitted maximal effect. A digest of the protocol: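 Cytotoxicity counter screen run in the same wells as the PXR luciferase assay, using PXR-Luc HepG2 cells in charcoal-stripped serum medium. Viability: CellTiter-Fluor fluorescence after 24hr compound treatment.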
(In qHTS, concentration-response curves come from the screen itself.)

Assay [2] in a line: Caspase-3/7 induction in HepG2 cells by small molecules, qHTS assay (AID 1346978). Further: on the % scale 0 is the no-effect control and ±100 the full control effect; nearly all actives have a fitted effect of over 15% in size. The method in brief: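 Caspase-3/7 induction was measured by Caspase-Glo 3/7 luminescence (30 min, room temperature) after a 17 hr compound exposure of wild-type HepG2 cells seeded at 2,000 per well and pre-incubated 5 hr.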
Assay [3] is described as follows: Caspase-3/7 induction in CHO-K1 cells by small molecules, qHTS assay (AID 1346980). Further: on the % scale 0 is the no-effect control and ±100 the full control effect; nearly all actives have a fitted effect of over 15% in size. The method in brief:
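Luminescent Caspase-Glo 3/7 read (30min, room temperature) quantified apoptosis induction. Cells were wild-type CHO-K1, treated with compound for 17hr at 37 C and 5% CO2.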

Assay [4] is described as follows: Caspase-3/7 induction in HepG2 cells by small molecules, qHTS cell viability counter screen (AID 1346981). Further: nearly all actives have a fitted effect of over 30% in size. Further: potency means the concentration at half of the fitted maximal effect. A digest of the protocol:
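HepG2, WT, 2,000 cells/well; 5 hr pre-incubation 37 C/5% CO2; compound pin-transferred from DMSO; 16 hr exposure; CellTiter-Fluor, 1 hr; fluorescence read.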

The target of assay [5] is Nuclear receptor subfamily 1 group I member 2 (Homo sapiens) (UniProt O75469). The assay can be described thus: Human pregnane X receptor (PXR) small molecule agonists, qHTS assay (AID 1346982). Further: nearly all actives have a fitted effect of over 35% in size. Further: potency means the concentration at half of the fitted maximal effect. On activation: on the % scale 0 is the no-effect control and ±100 the full control effect. The method in brief:
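Luciferase signal from ONE-Glo (30 min, room temperature) measured activation of hPXR-driven CYP3A4 reporter expression in PXR-Luc HepG2 cells treated with compounds for 24 hr at 37 C.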

For assay [6], the target named is Nuclear receptor subfamily 1 group I member 2 (Rattus norvegicus) (UniProt Q9R1A7). The assay can be described thus: Rat pregnane X receptor (rPXR) activation by small molecules, qHTS assay (AID 1346983). Further: on the % scale 0 is the no-effect control and ±100 the full control effect; nearly all actives have a fitted effect of over 20% in size. Conditions: rPXR luciferase reporter cells, One-Glo luminescence, 24 h; max activation: stronger effect = higher value. The method in brief:
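Luminescent readout (One-Glo luciferase, 30 min room temperature) followed 24 hr compound treatment at 37 C of rPXR cells plated 2,000 per well and preincubated 5hr; qHTS format with compounds delivered in DMSO.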

In assay [7] the target is Nuclear receptor subfamily 1 group I member 2 (Homo sapiens) (UniProt O75469). The assay can be described thus: CYP3A4 induction through human pregnane X receptor (PXR) by small molecules, qHTS assay (AID 1346984). Further: on the % scale 0 is the no-effect control and ±100 the full control effect; nearly all actives have a fitted effect of over 40% in size. The method in brief:
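Luminescence readout: luciferase signal after One-Glo (30 min, room temperature), following 3 h at 37C with 3uM final Luciferin-IPA P450 substrate. Cells were DPX-2 (HepG2, PXR/CYP3A4-luc co-transfected) dosed for 24 h.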

For assay [8] the target is unchanged. The assay can be described thus: Human pregnane X receptor (PXR) activation by small molecules, qHTS assay (AID 1346985). Further: on the % scale 0 is the no-effect control and ±100 the full control effect; nearly all actives have a fitted effect of over 40% in size. A digest of the protocol: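 DPX-2 cells (HepG2 co-transfected with a PXR response element and a CYP3A4-promoter luciferase construct) were seeded at 2,000 per well, rested 5 hr at 37C, then exposed to DMSO-dissolved compounds for 24 hr. Activation was read as luciferase luminescence.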

For assay [9], the target named is Cytochrome P450 2D6 (Homo sapiens) (UniProt P10635). The assay can be described thus: Cytochrome P450 Family 2 Subfamily D Member 6 (CYP2D6) small molecule antagonists: luciferase reporter qHTS assay (AID 1671196). Further: nearly all actives have a fitted effect of over 50% in size. Further: potency means the concentration at half of the fitted maximal effect. The method in brief:
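Read-out is luminescence from luciferin formed by CYP2D6 turnover of a proluciferin substrate, recorded as relative luminescence units. Reactions ran 1 h at room temperature after NADPH regeneration solution was added.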

Assay [10] can be described thus: Caspase-3/7 induction in CHO-K1 cells by small molecules, qHTS cell viability counter screen (AID 1346979). Further: potency means the concentration at half of the fitted maximal effect; nearly all actives have a fitted effect of over 35% in size. A digest of the protocol: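 Cytotoxicity counter screen run in parallel with the caspase-3/7 assay: CHO-K1 cells, 16hr compound treatment at 37C, then CellTiter-Fluor for 1hr before fluorescence reading.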

Sequence of Cytochrome P450 2D6 (Homo sapiens) (P10635 whole entry, looked up): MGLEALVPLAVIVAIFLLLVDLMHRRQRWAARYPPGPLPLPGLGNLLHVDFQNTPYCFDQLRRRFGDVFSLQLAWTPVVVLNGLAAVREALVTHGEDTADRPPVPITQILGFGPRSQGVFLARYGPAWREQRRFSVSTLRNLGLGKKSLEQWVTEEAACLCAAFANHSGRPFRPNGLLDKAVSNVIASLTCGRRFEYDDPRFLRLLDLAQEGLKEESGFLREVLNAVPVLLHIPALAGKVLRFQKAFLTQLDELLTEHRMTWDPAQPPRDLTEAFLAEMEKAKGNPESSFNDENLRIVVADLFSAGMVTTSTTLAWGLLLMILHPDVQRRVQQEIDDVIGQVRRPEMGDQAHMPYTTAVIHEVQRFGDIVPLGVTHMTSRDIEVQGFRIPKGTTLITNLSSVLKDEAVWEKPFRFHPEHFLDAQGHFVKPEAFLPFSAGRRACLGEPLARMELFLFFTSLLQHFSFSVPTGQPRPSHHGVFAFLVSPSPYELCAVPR
Sequence of Nuclear receptor subfamily 1 group I member 2 (Homo sapiens) (O75469 whole entry, looked up): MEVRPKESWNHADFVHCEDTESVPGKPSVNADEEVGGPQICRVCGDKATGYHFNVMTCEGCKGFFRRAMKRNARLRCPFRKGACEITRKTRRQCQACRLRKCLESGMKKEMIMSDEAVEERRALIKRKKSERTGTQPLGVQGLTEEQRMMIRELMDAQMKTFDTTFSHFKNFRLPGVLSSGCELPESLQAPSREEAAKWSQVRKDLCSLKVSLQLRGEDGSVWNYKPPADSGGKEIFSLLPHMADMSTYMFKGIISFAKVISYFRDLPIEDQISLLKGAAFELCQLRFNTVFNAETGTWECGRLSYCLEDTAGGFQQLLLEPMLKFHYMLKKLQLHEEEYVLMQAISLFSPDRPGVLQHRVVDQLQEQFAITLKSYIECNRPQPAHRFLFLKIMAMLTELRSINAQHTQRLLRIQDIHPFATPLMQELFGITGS
Sequence of Nuclear receptor subfamily 1 group I member 2 (Rattus norvegicus) (Q9R1A7 whole entry, looked up): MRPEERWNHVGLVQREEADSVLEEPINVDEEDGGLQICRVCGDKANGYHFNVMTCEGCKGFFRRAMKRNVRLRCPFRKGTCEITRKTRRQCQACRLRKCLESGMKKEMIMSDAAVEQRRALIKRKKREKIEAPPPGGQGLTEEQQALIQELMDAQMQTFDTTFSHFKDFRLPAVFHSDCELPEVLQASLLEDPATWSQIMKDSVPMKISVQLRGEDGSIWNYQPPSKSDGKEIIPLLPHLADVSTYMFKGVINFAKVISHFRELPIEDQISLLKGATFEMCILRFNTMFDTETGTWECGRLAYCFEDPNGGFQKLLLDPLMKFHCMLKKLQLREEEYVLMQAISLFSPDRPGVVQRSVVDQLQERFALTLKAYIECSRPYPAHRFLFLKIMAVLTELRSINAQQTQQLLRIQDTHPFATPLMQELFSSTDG

For the compound `CC(C)=CCOc1ccc(/C=C/C(=O)c2ccc(OCC=C(C)C)cc2OCC(=O)O)cc1`, the Potency entry in [1], in [2], in assay [3], in [4] and in assay [5] was “inactive” in each case. For the same compound, the max activation in [6] was -3.35%.
As for `Cc1cccc(CN2CCN(C(c3ccccc3)c3ccc(Cl)cc3)CC2)c1` (stereo not given), the Potency result in assay [1], in assay [2], in assay [3], in assay [4], in assay [5] and in assay [7] was “inactive” in each case. The Potency result in assay [8] was “inactive”. Also, the max activation in assay [6] was -4.36%. Besides, the Potency in assay [9] is 3.09 µM (active).
On to `CNCc1cc(F)ccc1Oc1ccc(Cl)c(Cl)c1`, for which the Potency was 61.1 µM (active) in assay [1], 61.1 µM (active) in assay [10] and 1.78 µM (active) in assay [9]. In addition, the Potency result in assay [3] and in [5] was “inactive” in each case.
Consider `Cc1ccc2oc(CN(Cc3ccccc3)C(=O)Nc3c(F)cc(F)cc3F)c(-c3ccc(Cl)cc3)c2c1`, for which the Potency entry in assay [1], in assay [2], in assay [3] and in assay [4] was “inactive” each time. The results for the Potency in [5] and in assay [9] were 3.74 µM (active) and 0.194 µM (active), respectively.
`CCCCCCCC[P+](CCCCCCCC)(CCCCCCCC)CCCCCCCC`: the Potency in assay [1] is 2.42 µM (active); in [10], 5.42 µM (active); in assay [4], 13.6 µM (active); in [5] it was 2.42 µM (active); in assay [9], 0.141 µM (active). Further, the Potency entry in [3] was “inactive”.
On to `O=C(Oc1ccccc1)c1ccccc1C(=O)Oc1ccccc1`, for which the Potency entry in assay [1], in [2], in assay [3], in assay [4] and in [9] was “inactive” each time.
Consider `Oc1ccc(C2(c3ccc(O)cc3)CC3CC2C2CCCC32)cc1` (stereo not given), for which the Potency in assay [1] was 58.7 µM (active); in assay [10], 46.6 µM (active); in [4], 52.3 µM (active). Moreover, the Potency result in assay [3] and in assay [9] was “inactive” in each case.
In the case of `CCCCCCCCCCCC[N+](C)(C)CCCCCCCCCCCC`, the Potency in assay [1] was 27.3 µM (active); in [10], 17.2 µM (active); in assay [4], 27.3 µM (active); in [9] it was 20 µM (active). For the same compound, the Potency result in assay [3] and in assay [5] was “inactive” each time.
In the case of `O=C(c1ccc(O)cc1O)c1ccc(O)cc1O`, the Potency result in assay [1], in assay [2], in assay [3] and in [4] was “inactive” each time. Besides, the Potency was 61.2 µM (active) and 43.3 µM (active) in assay [5]; 7.98 µM (active) and 11.2 µM (active) in assay [9].
Consider `CN(C)c1ccc(C2(c3ccc(N(C)C)cc3)OC(=O)c3cc(N(C)C)ccc32)cc1`, for which the Potency entry in assay [1], in [2], in assay [3], in assay [4], in [5] and in assay [9] was “inactive” throughout.
Consider `CCCN(CCC)C(=O)C(CCC(=O)OCCCN1CCN(CCOC(=O)Cc2c(C)n(C(=O)c3ccc(Cl)cc3)c3ccc(OC)cc23)CC1)NC(=O)c1ccccc1` (stereo not given), for which the Potency is 18.8 µM (active) in assay [1]; 26.6 µM (active) in [10]; 26.6 µM (active) in assay [4]; 10.6 µM (active) in assay [5]; 27.5 µM (active) in assay [9]. Further, in assay [3], the Potency result was “inactive”.
For `CCCCCCOC(=O)c1ccc(O)cc1`, the Potency entry in [1], in assay [2], in assay [3], in [4] and in [5] was “inactive” in each case.
In the case of `Cc1cccc(S(=O)(=O)O)c1C`, the Potency entry in [1], in assay [2], in assay [3], in [4], in assay [5] and in assay [9] was “inactive” each time.
On to `CN(C)c1ccc(SC#N)cc1`, for which the Potency entry in assay [1], in assay [2], in assay [3] and in assay [4] was “inactive” in each case. For the same compound, the Potency in assay [5] was 9.69 µM (active); in [9], 31.7 µM (active).
`COC(=O)C1=C(C)NC(C)=C(C(=O)OCCc2ccc(N3CCN(C(c4ccccc4)c4ccccc4)CC3)cc2)C1c1cccc([N+](=O)[O-])c1` (stereo not given): the Potency entry in assay [1], in assay [2], in [3], in [4], in assay [5] and in assay [9] was “inactive” each time.
Turning to `Oc1ccc2c(c1)-c1ccccc1C2`, the Potency entry in [1], in assay [2], in assay [3], in [4] and in [9] was “inactive” each time. The Potency in assay [5] is 68.6 µM (active).
As for `NC(=O)N1C(=O)C(C(=O)c2cc(Cl)cs2)c2cc(F)c(Cl)cc21` (stereo not given), the results for the Potency in assay [1], in [10] and in [4] were 54.5 µM (active), 61.1 µM (active) and 54.5 µM (active), respectively. Besides, the Potency result in assay [3] is “inactive”.
On to `O=C(O)c1ccc(Cl)c(Cl)c1`, for which the Potency entry in assay [1], in assay [2], in [3], in assay [4], in assay [5] and in assay [9] was “inactive” throughout.
Turning to `OCCCCCCCCCCCCBr`, the Potency entry in assay [1], in [2], in assay [3], in assay [4] and in [9] was “inactive” in each case.
As for `O=c1[nH]cnc2nc[nH]c12`, the Potency entry in assay [1], in assay [2], in assay [3], in assay [4], in [5] and in assay [7] was “inactive” each time. In addition, the Potency result in [9] was “inactive”. The max activation in [6] is -3.71%.
Consider `COc1ccc(-c2ccc3cc(C(=O)O)ccc3c2)cc1C12CC3CC(CC(C3)C1)C2`, for which the Potency result in assay [1], in assay [2], in assay [3], in [4], in assay [5] and in assay [7] was “inactive” in each case. The max activation in assay [6] was -8.07%.
